“And” between values parts separate entries of the source, which are not always exact repeats. Equal entries are not always repeated. This is part of a sample that, as a whole, favours compounds with a hit. Of some 83,000 tested, about 20% had one in any assay.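 Each cell line was grown in a 96-well plate and treated with one concentration of compound for 48 hours. Values below 10 were considered active.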 A number with no mark means an inactive call. The source made the active and inactive calls.

Among the test systems are NCI-H23 lung; NCI-H226 lung; NCI-H322M lung; HOP-62 NSCLC; HOP-92 NSCLC; NCI-H522 lung; A549/ATCC NSCLC; 786-0 renal; COLO 205 colon; NCI-H460 lung.
Test in all cases: NCI-60 one-dose screen, 48 h (100 = growth as untreated, 0 = no growth, -100 = all killed)
What all share (conditions): 10 µM unless noted

For the compound `COc1ccccc1NC(=O)c1ccc(NC(=O)CCl)s1`, the growth with NCI-H23 lung was -66% (active); in the experiment with NCI-H226 lung, -34.6% (active); in the experiment with NCI-H322M lung, 94.1%; in the experiment on HOP-62 NSCLC it was 41.9%; in the experiment with HOP-92 NSCLC it was -0.226% (active); with NCI-H522 lung it was -77.3% (active). Moreover, the growth in the experiment with A549/ATCC NSCLC is -2.86% (active); with 786-0 renal it was -93.4% (active); with COLO 205 colon it was 9.16% (active).

Take `COc1c2c(c(Br)c3c1C(CCc1ccccc1)N(C)CC3)OCO2` (configuration not stated): the growth was 16.4% in the experiment on NCI-H23 lung; 51.7% with NCI-H226 lung; 38.5% with NCI-H322M lung; 68.2% with HOP-62 NSCLC; 22.6% in the experiment with HOP-92 NSCLC; 56.9% in the experiment on NCI-H522 lung. Further, the growth in the experiment with A549/ATCC NSCLC was 45.9%; in the experiment with 786-0 renal, 47.6%; in the experiment with COLO 205 colon, 29.6%.

Take `CCOc1ccccc1NC(=O)N/C(N)=N/c1nc2ccccc2s1`: the growth in the experiment with NCI-H23 lung is 12.6%; in the experiment with NCI-H226 lung, 33.9%; with NCI-H322M lung, 35.9%; in the experiment with NCI-H460 lung, 6.47% (active); in the experiment on HOP-92 NSCLC it was -13.4% (active); with NCI-H522 lung, -39.8% (active). The figures for the growth with A549/ATCC NSCLC, in the experiment on 786-0 renal and in the experiment on COLO 205 colon were 13.6%, 12.9% and -78.1% (active), respectively.

Consider `Nc1nnc(-c2cncc(Br)c2)c(-c2c[nH]c3ccc(Br)cc23)n1`, for which the growth in the experiment with NCI-H23 lung was 70.7%; in the experiment with NCI-H226 lung, 76.5%; in the experiment with NCI-H322M lung it was 78.2%; with NCI-H460 lung it was 39.6%; in the experiment with HOP-92 NSCLC, 83.3%; with NCI-H522 lung it was 17.9%. Further, the growth is 49.2% in the experiment on A549/ATCC NSCLC, 55.5% in the experiment with 786-0 renal and 51.3% with COLO 205 colon.

With `CNc1nc2ccccc2n2c(-c3ccc(O)c(O)c3)cnc12`, the growth with NCI-H23 lung is 16.1%; in the experiment with NCI-H226 lung, -14.9% (active); in the experiment on NCI-H322M lung, 38.8%; in the experiment on NCI-H460 lung, 3.63% (active); with HOP-92 NSCLC, 13.9%; in the experiment with NCI-H522 lung, -39.6% (active). For the same compound, the growth with A549/ATCC NSCLC was 15.9%; in the experiment on 786-0 renal it was 24.7%; in the experiment on COLO 205 colon, -54.3% (active).

`Fc1ccc(F)c(CNc2nc(SCCN3CCOCC3)nc3c2cnn3CC(Cl)c2ccc(Br)cc2)c1` (configuration not stated): the growth in the experiment with NCI-H23 lung was 40.3%; with NCI-H226 lung, 16.2%; in the experiment with NCI-H322M lung, 75.2%; with NCI-H460 lung, 6.7% (active); with HOP-92 NSCLC, 20.1%; in the experiment with NCI-H522 lung, 37.6%. Besides, the values for the growth with A549/ATCC NSCLC, in the experiment on 786-0 renal and with COLO 205 colon were 20.9%, 17.7% and -57% (active), respectively.

With `COc1cccc(C(N)=Nc2ccc(OCCCCCCCCn3cncn3)cc2)c1`, the growth in the experiment with NCI-H23 lung was 9.5% (active); with NCI-H322M lung, 58.1%; in the experiment with HOP-62 NSCLC, 16.2%; with HOP-92 NSCLC it was 73.7%; with A549/ATCC NSCLC it was 24.6%; with 786-0 renal it was 28.4%.

For `COc1ccc(-c2nnc3c(/C=C/c4ccc(Br)cc4)nc4ccccc4n23)cc1`, the growth in the experiment on NCI-H23 lung was 29.9%; in the experiment with NCI-H226 lung, 96.7%; in the experiment with NCI-H322M lung it was 96.5%; with NCI-H460 lung, 67.6%; with HOP-92 NSCLC it was 35.6%; in the experiment with NCI-H522 lung it was -79.9% (active). The growth in the experiment with A549/ATCC NSCLC was 75.8%; in the experiment on 786-0 renal it was -41.8% (active); with COLO 205 colon, -53% (active).

As to `COc1ccc(NC(=O)CSc2nnc(-c3ccc(-c4nc5ccccc5[nH]4)cc3)o2)cc1`, the growth with NCI-H23 lung is 11.9%; in the experiment with NCI-H226 lung, 20.3%; in the experiment on NCI-H322M lung it was 74.3%; in the experiment with NCI-H460 lung it was 0.884% (active); in the experiment with HOP-92 NSCLC it was 10.8%; with NCI-H522 lung, 0.861% (active). For the same compound, the results for the growth in the experiment on A549/ATCC NSCLC, with 786-0 renal and in the experiment with COLO 205 colon were 6.46% (active), -33.8% (active) and 49.2%, respectively.

As to `NC1(c2ccc(-c3ccc4ncnc(NCc5ccccc5)c4c3)cn2)COC1`, the growth with NCI-H23 lung is 108% and 105%; in the experiment on NCI-H226 lung, 103% and 111%; in the experiment on NCI-H322M lung, 109% and 97%; in the experiment on HOP-92 NSCLC it was 112% and 120%; in the experiment with NCI-H522 lung, 109% and 105%; with A549/ATCC NSCLC it was 111% and 109%. Also, the growth was 115% and 104% with 786-0 renal; 112% and 126% with COLO 205 colon.

`O=C(N/N=C/c1ccc(Cl)cc1)c1ccc(OCc2nc3ccc(Cl)cc3[nH]2)cc1`: the growth in the experiment on NCI-H23 lung is 4.91% (active); in the experiment on NCI-H226 lung it was 77.4%; in the experiment with NCI-H322M lung it was 71.3%; in the experiment on NCI-H460 lung, -82.3% (active); in the experiment on HOP-92 NSCLC it was 19.6%; with NCI-H522 lung it was 7.51% (active). In addition, the growth in the experiment on A549/ATCC NSCLC was -60.1% (active); in the experiment with 786-0 renal it was -63.1% (active); in the experiment with COLO 205 colon, 4.04% (active).

Regarding `Cc1cc(N=C(N)c2ccccc2)ccc1OCCCCCCCCn1ccnc1`, the growth is -28% (active) in the experiment with NCI-H23 lung; 18.7% in the experiment with NCI-H322M lung; -14.4% (active) with HOP-62 NSCLC; 16.3% in the experiment with HOP-92 NSCLC; 15% with A549/ATCC NSCLC; 4.01% (active) in the experiment with 786-0 renal.

With `NC(=Nc1ccc(OCCCCCCCCn2cnnn2)cc1)c1ccccc1`, the growth with NCI-H23 lung was 10.8%; in the experiment with NCI-H226 lung, 21.3%; with NCI-H322M lung, 57%; in the experiment on HOP-62 NSCLC, 18.6%; in the experiment with HOP-92 NSCLC it was 82.5%; in the experiment on A549/ATCC NSCLC, 23.7%. Besides, the growth in the experiment on 786-0 renal was 34.5%.

Turning to `Nc1nc2cc(-c3ccc4ncnc(NCc5ccccc5)c4c3)ccc2o1`, the growth with NCI-H23 lung is 24.4%; in the experiment with NCI-H226 lung, -45.9% (active); in the experiment with NCI-H322M lung, -19.8% (active); in the experiment on HOP-92 NSCLC, -39.5% (active); in the experiment with NCI-H522 lung, -12.1% (active); with A549/ATCC NSCLC, 11.4%. The results for the growth in the experiment on 786-0 renal and in the experiment on COLO 205 colon were 9.02% (active) and 52.9%, respectively.

As for `COc1ccc(C(=O)c2c(N)c(C#N)cn2-c2ccc([N+](=O)[O-])cc2)cc1`, the growth was 103% in the experiment with NCI-H23 lung; 102% with NCI-H226 lung; 100% in the experiment with NCI-H322M lung; 108% with NCI-H460 lung; 102% in the experiment on HOP-92 NSCLC; 85.1% in the experiment with NCI-H522 lung. Also, the growth is 103% with A549/ATCC NSCLC, 109% in the experiment on 786-0 renal and 105% in the experiment with COLO 205 colon.

Take `Cc1ccc(C(=O)Nc2cc(-n3ccnc3C)cc(C(F)(F)F)c2)cc1C#Cc1cnc2cccnn12`: the growth is -26.1% (active) in the experiment with NCI-H23 lung; -33.1% (active) with NCI-H226 lung; 21% in the experiment on NCI-H322M lung; 5.86% (active) in the experiment on NCI-H460 lung; -31.5% (active) with HOP-92 NSCLC; -29.1% (active) in the experiment with NCI-H522 lung. Moreover, the growth is 11.3% with A549/ATCC NSCLC, 6.68% (active) in the experiment with 786-0 renal and -19.9% (active) in the experiment with COLO 205 colon.

For the compound `Oc1ccc(Cl)c(Nc2ncnc3c2cnn3CC(Cl)c2ccc(Br)cc2)c1` (configuration not stated), the growth with NCI-H23 lung is 65.8%; with NCI-H226 lung, 84%; in the experiment with NCI-H322M lung it was 67%; in the experiment on NCI-H460 lung, 67.1%; in the experiment on HOP-92 NSCLC, 8.3% (active); in the experiment on NCI-H522 lung, 52.6%. In addition, the growth in the experiment on A549/ATCC NSCLC was 53.9%; with 786-0 renal, 63.9%; in the experiment on COLO 205 colon, 90.9%.

With `CCCCNC(=S)Nc1ccc(OCc2nc3ccc(Cl)cc3[nH]2)cc1`, the growth with NCI-H23 lung was 29.3%; in the experiment on NCI-H226 lung, 58.4%; in the experiment on NCI-H322M lung, 57%; in the experiment with HOP-92 NSCLC it was -0.247% (active); in the experiment with NCI-H522 lung it was -57.5% (active); in the experiment with A549/ATCC NSCLC, 52.7%. Besides, the results for the growth in the experiment on 786-0 renal and in the experiment on COLO 205 colon were 31.3% and 24.9%, respectively.

As for `CN1CCN(CCS(=O)(=O)Nc2cc(-c3ccc4ncnc(Nc5ccc(F)c(Cl)c5)c4c3)cnc2Cl)CC1`, the growth with NCI-H23 lung is 13%; in the experiment with NCI-H226 lung, 48.9%; with NCI-H322M lung, -15.5% (active); in the experiment with HOP-92 NSCLC, -10.2% (active); in the experiment on NCI-H522 lung, 10.1%; in the experiment on A549/ATCC NSCLC, 55.6%. Also, the growth with 786-0 renal is 19.4%; with COLO 205 colon, -31.9% (active).

As to `COc1sc(/C=N/NC(=O)c2[nH]c3ccc(Br)cc3c2-c2ccccc2)cc1Cl`, the growth was -41.9% (active) in the experiment on NCI-H23 lung; -17.8% (active) with NCI-H226 lung; 13.3% in the experiment on NCI-H322M lung; 1.26% (active) in the experiment with NCI-H460 lung; -7.87% (active) with HOP-92 NSCLC; -39% (active) with NCI-H522 lung. Also, the growth with A549/ATCC NSCLC is -20.2% (active); with 786-0 renal it was -49.8% (active); with COLO 205 colon, -60.9% (active).

`Cc1ccc(NC(=O)N/N=C/c2c[nH]c3ccccc23)c(C)c1`: the growth is 12.6% with NCI-H23 lung; 12.6% in the experiment with NCI-H226 lung; 42% in the experiment with NCI-H322M lung; 5.78% (active) in the experiment on NCI-H460 lung; 16.3% in the experiment on HOP-92 NSCLC; -36.8% (active) in the experiment on NCI-H522 lung. Further, the growth is 14.9% in the experiment on A549/ATCC NSCLC, -18.4% (active) in the experiment on 786-0 renal and -51.5% (active) with COLO 205 colon.
